We go through 40 molecules from PubChem BioAssay (Tox21).

Unmarked numbers belong to inactive results. Calls come from the whole dose curve; as a rule, active = well fitted activation curve with a large enough effect in the repeat runs; inconclusive = weak or mixed curves; inactive = flat fitted curve, though single readings scatter.
% is set by controls: 0 for no effect and ±100 for the full control effect.

Chain of KiSS-1 receptor (Homo sapiens) (Q969F8 whole entry, looked up): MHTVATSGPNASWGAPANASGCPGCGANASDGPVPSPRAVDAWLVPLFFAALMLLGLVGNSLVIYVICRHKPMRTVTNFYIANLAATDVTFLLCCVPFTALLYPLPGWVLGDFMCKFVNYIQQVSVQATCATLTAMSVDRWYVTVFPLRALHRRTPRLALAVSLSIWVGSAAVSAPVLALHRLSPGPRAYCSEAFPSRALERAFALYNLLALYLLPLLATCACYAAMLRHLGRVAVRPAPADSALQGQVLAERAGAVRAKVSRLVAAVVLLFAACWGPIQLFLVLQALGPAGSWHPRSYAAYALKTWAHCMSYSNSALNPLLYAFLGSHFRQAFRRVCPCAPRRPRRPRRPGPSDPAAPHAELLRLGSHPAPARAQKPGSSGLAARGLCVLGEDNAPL

This assay has as its target KiSS-1 receptor (Homo sapiens) (UniProt Q969F8). Put plainly: Human kisspeptin (KISS1R) small molecule agonists, calcium flux assay in KISS1R-HEK293 cells (AID 1920064). The note with it: KISS1R-HEK293, calcium flux fluorescence, agonist; series mostly up to 76.8 µM; activation: at the top concentration. An excerpt: National Center for Advancing Translational Sciences [NCATS]
Division of Preclinical Innovation [DPI]
U.S. Environmental Protection Agency [EPA]
National Institutes of Environmental Health Sciences [NIEHS]
National Toxicology Program [NTP]
U.S. Food and Drug Administration [FDA]
Kisspeptin and its receptor KISS1R play key roles in mammalian reproduction due to their involvement in the onset of puberty and control of the hypothalamic-pituitary-gonadal axis such as regulates GnRH release from the hypothalamus. The kisspeptin/KISS1R system also plays a direct role in peripheral organs (including the ovary, testis, uterus, and placenta) and is implicated in reproductive diseases such as miscarriage and polycystic ovary syndrome (PCOS). Abnormal KISS1R activity is associated with abnormal puberty, infertility, endometriosis, and hormone-dependent tumors. The KISS1 receptor (KISS1R, also called GPR54), a G-protein-coupled receptor (GPCR), acts (through phospholipase C) to increase intracellular inositol trisphosphate and then release intracellular calcium stores. Cell-based KISS1R-HEK293 assay is using HEK293 cells that have been genetically engineered to express the human KISS1R, which activity can be measured by calcium signaling. A compound/drug can activate (agonist) KISS1R that can be monitored by levels of intracellular calcium.
KISS1R-HEK293 cells developed by Codex Corp contain human KISS1R gene, which was stably integrated into HEK 293 cells. The compound activation can be detected by fluorescence intensity via calcium flux assay. This cell line has been used to screen the Tox21 10K compound library to identify agonists of KISS1R.
KISS1R-Hek293 cells were dispensed at 1500 cells/4uL/well in 1536-well black wall/clear bottom plates using a multidrop dispenser. After the assay plates were incubated at a 37 C/5% CO2 incubator for 18 hours, 4 microL of Calcium Dye Solution was added to each well. The plates were incubated at 37 C for 1 hour. And then 23 nL of compounds dissolved in DMSO, positive controls, or DMSO only was transferred to the assay plate by a pin tool station. The fluorescence intensity in the plates was measured using FDSS 7000EX kinetic plate reader with a filter set of Ex/Em=480/540 for 3 min at 1 sec intervals. Each test compound was measured at 15 concentrations and in triplicates.
Background: Calcium flux is commonly read through the fluorescence of an indicator in the cells.
Take `COC1CCC=CO1` (stereo not given): the “activation” value is -0.582%.

Consider `COC(C)(C)CC(C)=O`, for which the “activation” value is -3.22%.

Take `O=C(Oc1cccc2cccnc12)c1ccccc1`: the “activation” value was -0.884% [at 35.3 µM].

Regarding `COc1cccc(CCc2ccccc2OCC(CN(C)C)OC(=O)CCC(=O)O)c1` (stereo not given), the “activation” value was -0.836% [at 35.3 µM].

`C=C(C)C(=O)OCC(O)COc1ccc(C(C)(C)c2ccc(OCC(O)COC(=O)C(=C)C)cc2)cc1` (stereo not given): the “activation” value was 1.68%.

As for `CCCc1nc(C)c2c(=O)[nH]c(-c3cc(S(=O)(=O)N4CCN(CC)CC4)ccc3OCC)nn12`, the “activation” value was -0.732% [at 35.3 µM].

For the molecule `CCOc1ccccc1OCC1CNCCO1` (stereo not given), the “activation” value is -0.932% [at 35.3 µM].

Regarding `COc1cc(Cl)c(OC)cc1N`, the “activation” value was -3.02%.

As to `OC[C@H]1O[C@@H](n2cnc3c(=S)nc[nH]c32)[C@H](O)[C@@H]1O`, the “activation” value is -0.134% [at 35.3 µM].

With `C[C@@H](O)C(=O)O`, the “activation” value is -0.121%.

With `C=CCCCCCCC=C`, the “activation” value is 2.53%.

Regarding `CN(C)C(=O)COC(=O)Cc1ccc(OC(=O)c2ccc(N=C(N)N)cc2)cc1`, the “activation” value was -1.32% [at 35.3 µM].

On to `NNC(=O)CCCCC(=O)NN`, for which the “activation” value is 2.96%.

Take `O=C(NO)c1ccccc1`: the “activation” value is 3.08%.

Consider `CC(=O)OCC(=O)[C@@]1(O)CC[C@H]2[C@@H]3CCC4=CC(=O)CC[C@]4(C)[C@H]3C(=O)C[C@@]21C`, for which the “activation” value is 8.72% [at 35.3 µM].

Consider `CCN(C)C(=O)Oc1cccc([C@H](C)N(C)C)c1`, for which the “activation” value is 0.181% [at 35.3 µM].

For `O=C(O)CCCCCCCCCC(=O)O`, the “activation” value is -0.157%.

On to `CNC(C)=O`, for which the “activation” value was 0.443%.

Regarding `CC(C)(C)CC(C)(C)c1ccccc1O`, the “activation” value is -0.659%.

In the case of `Cn1c(N)nc2nc[nH]c2c1=O`, the “activation” value is 6.08%.

In the case of `CC1(C)CCC[C@]2(C)[C@H]3CCO[C@]3(C)CC[C@@H]12`, the “activation” value was -0.211%.

Turning to `Cc1cccc(NC(=S)N(C)C)c1`, the “activation” value is 4.06%.

As for `CCNCCO`, the “activation” value is -1.19%.

For the molecule `CN(C)C(=O)NC1(c2ccccc2)CCN(CC[C@@]2(c3ccc(F)c(F)c3)CN(C(=O)c3ccccc3)CCO2)CC1`, the “activation” value is 2.47%.

`NS(=O)(=O)c1ccc(C(=O)O)cc1`: the “activation” value is -0.455% [at 35.3 µM].

In the case of `C[C@@H]1C[C@H]2[C@@H]3CCC4=CC(=O)C=C[C@]4(C)[C@@]3(F)[C@@H](O)C[C@]2(C)[C@@]1(O)C(=O)COC(=O)c1ccncc1`, the “activation” value is -0.0486% [at 35.3 µM].

In the case of `O=C(O)[C@@H]1CSCN1`, the “activation” value is 1.55% [at 35.3 µM].

Turning to `CC(C)n1nc(-c2cc3cc(O)ccc3[nH]2)c2c(N)ncnc21`, the “activation” value was 4.71% [at 35.3 µM].

For the molecule `Cc1nc(Nc2ncc(C(=O)Nc3c(C)cccc3Cl)s2)cc(N2CCN(CCO)CC2)n1`, the “activation” value is -0.0291% [at 35.3 µM].

Take `CC(C)(C)c1cc(CO)cc(C(C)(C)C)c1O`: the “activation” value was 1.81%.

Take `Cn1cc(C(=O)[C@@H]2CCc3nc[nH]c3C2)c2ccccc21`: the “activation” value was -2.17% [at 35.3 µM].

`CCCCCCC(=O)c1ccccc1`: the “activation” value is 0.194%.

As for `CCCCOCCOCCOCc1cc2c(cc1CCC)OCO2`, the “activation” value was 3.2% [at 35.3 µM].

In the case of `CN(C)C(=O)Nc1ccccc1`, the “activation” value was -2.51%.

Turning to `CCOC(=O)OC(C)OC(=O)[C@@H]1N2C(=O)[C@@H](NC(=O)[C@H](N)c3ccccc3)[C@H]2SC1(C)C` (stereo not given in full), the “activation” value is -0.46% [at 35.3 µM].

Take `O=C1NCCN1`: the “activation” value is 4.17%.

For `Cc1nc2c([nH]1)c(=O)n(C)c(=O)n2Cc1ccco1`, the “activation” value is -0.767% [at 35.3 µM].

Consider `C=CCCCCCCCCOC(C)=O`, for which the “activation” value was -0.384%.

With `Nc1cccc2c(N)cccc12`, the “activation” value is 7.63%.

Take `CCCC1C(CC)=CC(CC)=CN1c1ccccc1` (stereo not given): the “activation” value is 0.789%.
